Screens from PubChem BioAssay.
ERG Ets-DNA blk: ERG Ets/DNA interaction inhibition; P11308; fluorescence polarization, His-ERG Ets domain / labelled DNA; Potency, µM (top dose mostly 76.9 µM), most hits filed as inhibitors; hit rate 0.028% among 370,000; AID 624246; active means well fitted inhibition curve with a large enough effect in the polarisation, with a control signal flat; inconclusive means small, poorly fitted or top-dose-only effect, or effect the other way, or a change in a side signal; inactive means no such curve, though single readings can be large or run the other way; the % refers to the polarisation;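 further: polarization taken with two DNA probes labelled with fluorescein and Texas red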
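His-tagged ERG Ets domain (1 uM in the protein solution; 300mM KCl, 50mM Tris-HCl, 1mM EDTA, 1mM DTT, pH 7.5) received compound, then a probe mix of 5 nM fluorescein-DNA and 100nM Texas-615-DNA. Fluorescence polarization was read for both dyes.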
EPAC2 agonist: activates human EPAC2 exchange factor. Q8WZA2. Potency, µM (highest dose often 154 µM), usual class: activators. hit rate 0.079% among 360,000. AID 720711. EPAC2 activation, biochemical qHTS; response scale: 100% = 6.5 mM cAMP response; further: nearly all actives have a fitted effect of over 50% in size
Target sequence (Q8WZA2 whole entry, looked up): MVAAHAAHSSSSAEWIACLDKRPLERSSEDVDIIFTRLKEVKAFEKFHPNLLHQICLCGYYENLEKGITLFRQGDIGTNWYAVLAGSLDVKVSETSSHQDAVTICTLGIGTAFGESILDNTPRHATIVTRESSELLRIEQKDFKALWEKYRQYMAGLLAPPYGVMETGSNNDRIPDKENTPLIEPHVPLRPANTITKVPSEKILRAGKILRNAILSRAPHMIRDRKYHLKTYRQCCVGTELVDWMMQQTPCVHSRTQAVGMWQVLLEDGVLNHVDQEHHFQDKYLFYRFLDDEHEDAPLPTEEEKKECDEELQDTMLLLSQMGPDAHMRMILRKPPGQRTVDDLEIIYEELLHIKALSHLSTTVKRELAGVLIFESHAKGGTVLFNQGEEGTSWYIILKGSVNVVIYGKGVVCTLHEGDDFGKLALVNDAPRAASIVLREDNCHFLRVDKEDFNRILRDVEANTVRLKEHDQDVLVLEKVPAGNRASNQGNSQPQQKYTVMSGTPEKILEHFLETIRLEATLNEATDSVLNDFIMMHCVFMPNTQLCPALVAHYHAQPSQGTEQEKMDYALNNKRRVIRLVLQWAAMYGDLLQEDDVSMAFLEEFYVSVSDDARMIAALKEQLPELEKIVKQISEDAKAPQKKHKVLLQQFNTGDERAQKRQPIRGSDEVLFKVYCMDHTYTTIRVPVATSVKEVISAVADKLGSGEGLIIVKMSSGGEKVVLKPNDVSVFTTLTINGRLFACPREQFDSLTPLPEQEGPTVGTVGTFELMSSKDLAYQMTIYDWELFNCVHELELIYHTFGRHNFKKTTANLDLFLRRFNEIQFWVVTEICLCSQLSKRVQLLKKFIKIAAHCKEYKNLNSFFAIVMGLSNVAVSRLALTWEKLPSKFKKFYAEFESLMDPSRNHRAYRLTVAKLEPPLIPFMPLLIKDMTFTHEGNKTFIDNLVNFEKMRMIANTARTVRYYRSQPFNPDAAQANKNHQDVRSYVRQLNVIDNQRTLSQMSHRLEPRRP
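Compounds were titrated in qHTS against a Rap1B-BODIPY-GDP (250 nM) complex with EPAC2 (100 nM) and GDP (50 uM). BODIPY-GDP release tracked at 480/540 nm over 30 min at room temperature, normalized to 6.5 mM cAMP.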
EPAC1 antag: EPAC1 (human) antagonism; hit rate 0.14% among 360,000; O95398; Potency, µM (doses to about 115 µM), most hits filed as inhibitors; EPAC1 GEF assay, Rap1b-BODIPY-GDP exchange fluorescence; further: nearly all actives have a fitted effect of over 50% in size
EPAC1 ag: agonists of human EPAC1. hit rate 0.073% among 360,000. Potency, µM (series often up to 154 µM), hits mostly activators. EPAC1 agonist qHTS, biochemical assay; response scale: 100% = response to 6.5 mM cAMP. O95398; further: nearly all actives have a fitted effect of over 60% in size
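Compounds were pinned as a concentration titration into mixtures of EPAC1 (100 nM), BODIPY-GDP-loaded Rap1B (250 nM) and GDP (50 uM). After 5 min at room temperature, fluorescence was followed for 30 min; activity was scaled to 6.5 mM cAMP.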
TDP1 inh: TDP1 (human) enzyme inhibition; Q9NUW8; recombinant TDP1, AlphaScreen DNA substrate cleavage; Potency, µM (series often up to 130 µM), most hits filed as inhibitors; hit rate 0.28% among 350,000; further: nearly all actives have a fitted effect of over 40% in size
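Steps: enzyme plus compound, 15 min RT; add biotin/phosphotyrosine-FITC oligonucleotide (15 nM final), react 5 min; add donor/acceptor beads (10 ug/ml final), 10 min; read AlphaScreen. Tdp1 at 1 nM final.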
EPAC2 antagonist: antagonists of human EPAC2; Potency, µM (top dose mostly 114 µM), hits mostly inhibitors; hit rate 0.18% among 360,000; EPAC2 GEF exchange of Rap1B-BODIPY-GDP, fluorescence; further: nearly all actives have a fitted effect of over 45% in size
Hits are given with their value; – = inactive; ? = inconclusive; · = no result shown. Rows were chosen to be rich in hits. Some 0.54% of all compounds tested hit in one or more screens of this group. Unless noted, the call rests on the fitted dose curve; in most records, active means well fitted curve in the direction sought with a large enough effect; inconclusive means small, poorly fitted or top-dose-only effect, or another doubt; inactive means no such curve, though single readings can be large; an effect the other way counts as inactive or inconclusive.

SMILES | ERG Ets-DNA blk | EPAC2 agonist | EPAC1 antag | EPAC1 ag | TDP1 inh | EPAC2 antagonist
C[n+]1c2ccccc2nc2ccc(NCCO)cc21 | 7.9µM | – | ? | – | · | ?
CCC#N | · | · | · | · | – | ·
CC[C@H](C)[C@H](NC(=O)[C@@H](N)Cc1ccc(O)cc1)C(=O)NCC(=O)N[C@@H](CO)C(=O)N[C@@H](CCCN=C(N)N)C(N)=O | · | · | · | · | – | ·
Cc1ccc(N2C(=O)NC(=O)/C(=C/c3ccc(-c4ccc(C(=O)O)c(Cl)c4)o3)C2=O)cc1 | – | – | – | – | 20µM | –
CC[N+](=O)[O-] | · | · | · | · | – | ·
CCCCC/C=C\C/C=C\C/C=C\C/C=C\CCCC(=O)OCCN | · | · | · | · | – | ·
O=C1NC(=O)N(Cc2ccco2)C(=O)/C1=C/C=C/c1ccco1 | – | – | 56µM | – | · | –
C=C(C)C(=O)OCC1CO1 (centres undefined) | · | · | · | · | – | ·
C=C(Cl)CCl | · | · | · | · | – | ·
O=[N+]([O-])c1ccc(N(CCO)CCO)c2c1no[n+]2[O-] | · | – | 56µM | – | · | ?
CCC(C=C[C@@H]1OC(=O)C=C[C@H]1C)=C[C@H](C)CC=CC(C)=C[C@@H](C)C(=O)[C@@H](C)[C@H](O)[C@@H](C)CC(C)=CC(=O)O | · | · | · | · | 1.3µM | ·
Cn1cccc1/C=C1\C(=O)NC(=O)N(Cc2ccco2)C1=O | – | – | ? | – | 18µM | –
[Cd+2].[Cl-].[Cl-] | · | · | · | · | – | ·
CNc1ccc2nc3ccccc3[n+](C)c2c1 | 5µM | – | ? | – | · | ?
CCCCC(CC)COC(=O)CCCCC(=O)OCC(CC)CCCC (centres undefined) | 28µM | – | – | – | – | –
[Cl-].[Cl-].[Hg+2] | · | · | · | · | 35µM | ·
OCCNc1c2c(nc3ccccc13)CCCC2 | – | – | – | – | – | –
CN1[C@H]2CC(OC(=O)[C@H](CO)c3ccccc3)C[C@H]1[C@H]1O[C@H]12 (some centres undefined) | · | · | · | · | – | ·
Cc1ccc(N2C(=O)NC(=O)/C(=C\C=C\c3ccco3)C2=O)cc1C | – | – | 56µM | – | – | –
